# In PubChem BioAssay:
# Active and inactive are the calls of the source.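 Rule for the calls, unless noted: active = inhibition at or above 50% at 10 µM; inactive = inhibition below 50%.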
# Assays:
# [1] = inhibitors of TNFa-induced NFkB p65 translocation, primary screen, imaging, HUVEC, MLSMR starter and 10KST1 sets (AID 438;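 active = inhibition above 20% together with a positive visual image hit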;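 note: compound added about 3h40 before a 20 min TNFalpha stimulation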;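 for inhibition: signal is the nuclear over cytoplasmic p65 intensity ratio per well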); conditions: HUVEC TNFa-induced p65 nuclear translocation; cell count: measured here: nuclei count (cytotoxicity indicator), at 2.08 µM; inhibition: at 2 µM, stronger effect = higher value, 0% TNFa-plus-vehicle, 100% no-TNFa wells
# [2] = reduction of polyQ htt aggregates in cells – imaging, exon1htt(103Q)mCFP cells, high-content imaging, primary screen (AID 483;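 active = visual image review flags a hit and inhibition of aggregation exceeds 20%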;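 note: compound exposure lasted 3 days before fixation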;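 for nuclei count: percent of the per-plate median nuclei count of sample wells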); conditions: exon1htt(103Q)mCFP cell line, aggregate imaging, at 2 µM; inhibition of aggregation: stronger effect = higher value; nuclei count: measured here: cell count, toxicity
# [3] = endothelial E-selectin expression blockers – imaging, HUVEC, immunofluorescence, MLSMR starter and 10KST1 sets, primary screen (AID 487;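 active = visually confirmed hit in the image check and inhibition above 20%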;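 for inhibition: signal is fraction of cell area covered by stained E-selectin grains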;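 for nuclei count: 100% = median nuclei count of all wells on the same plate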); conditions: HUVEC TNFalpha-induced E-selectin immunofluorescence imaging, at 2 µM; inhibition: stronger effect = higher value; nuclei count: measured here: cell number, toxicity
# [4] = biological target: Voltage-gated potassium channel subunit beta-2 (Rattus norvegicus) (UniProt P62483); test: inhibitors of rat Kvbeta2 reductase activity – biochemical, NADPH fluorescence, primary screen (AID 622;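 active = fluorescence slope higher than the sample average by over 3 SD, cut at about -0.22 in these data, passing the limit was not always enough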;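 note: slope of raw intensity against log time taken from 70 to 1610 s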); conditions: recombinant KvBeta, 4-cyanobenzaldehyde reduction, at 10 µM, stronger effect = higher value
# Chain of Voltage-gated potassium channel subunit beta-2 (Rattus norvegicus) (P62483 whole entry, looked up): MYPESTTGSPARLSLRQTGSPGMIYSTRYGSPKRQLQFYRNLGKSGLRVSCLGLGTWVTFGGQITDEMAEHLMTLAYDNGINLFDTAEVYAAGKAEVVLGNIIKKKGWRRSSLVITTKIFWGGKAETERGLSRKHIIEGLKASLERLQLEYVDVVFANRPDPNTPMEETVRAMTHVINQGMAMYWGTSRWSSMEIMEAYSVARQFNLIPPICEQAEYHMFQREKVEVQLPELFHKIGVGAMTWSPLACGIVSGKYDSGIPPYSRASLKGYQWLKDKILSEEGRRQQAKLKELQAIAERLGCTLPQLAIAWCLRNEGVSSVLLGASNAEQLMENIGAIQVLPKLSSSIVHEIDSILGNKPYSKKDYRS
# [5] = biological target: Voltage-gated potassium channel subunit beta-2 (Rattus norvegicus) (UniProt P62483); test: enhancers of rat Kvbeta2 NADPH turnover – biochemical, NADPH fluorescence, primary screen (AID 623;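 active = NADPH fluorescence slope more negative than the mean of all samples by about 3 SD, 99.7% confidence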;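 note: fluorescence intensity change per second fitted from 20 to 320 s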); conditions: Recombinant KvBeta, NADPH fluorescence decrease slope, 10 min; at 10 µM; stronger effect = lower value
# [6] = biological target: Alpha-2C adrenergic receptor (Homo sapiens) (UniProt P18825); test: compounds altering alpha2C-coupled GIRK flux – cell-based, HEK293 alpha2C/GIRK1/2, thallium flux, primary screen (AID 624;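 active = fluorescence slope after compound addition differing from the mean of all screened samples at 99.7% confidence, in either direction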;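 note: slope of fluorescence ratio to pre-addition baseline per second over 15 to 24 s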); conditions: thallium flux BTC fluorescence, at 10 µM, actives lie on both sides
# Chain of Alpha-2C adrenergic receptor (Homo sapiens) (P18825 whole entry, looked up): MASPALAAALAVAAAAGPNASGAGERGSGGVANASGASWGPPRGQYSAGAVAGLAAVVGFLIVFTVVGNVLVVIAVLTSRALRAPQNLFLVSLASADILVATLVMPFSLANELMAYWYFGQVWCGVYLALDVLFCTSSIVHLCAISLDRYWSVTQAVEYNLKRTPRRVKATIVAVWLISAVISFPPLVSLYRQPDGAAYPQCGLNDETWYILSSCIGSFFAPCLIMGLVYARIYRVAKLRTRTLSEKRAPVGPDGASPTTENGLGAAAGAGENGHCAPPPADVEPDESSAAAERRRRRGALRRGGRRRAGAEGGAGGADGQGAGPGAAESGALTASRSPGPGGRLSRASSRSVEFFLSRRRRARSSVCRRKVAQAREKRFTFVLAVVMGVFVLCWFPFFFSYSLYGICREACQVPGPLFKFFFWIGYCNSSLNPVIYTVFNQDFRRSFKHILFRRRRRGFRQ
# [7] = blockers of RIG-like receptor reporter activation – cell-based, Sendai virus stimulus, luciferase, 10K MLSCN set, TLR/RLR signaling modifier project, primary screen (AID 602276); conditions: HEK293 RL24 IRF3 luciferase reporter, at 10 µM, stronger effect = higher value;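 note: firefly luciferase from ISG56 promoter only with Renilla not read in this screen; 0% = Sendai virus plus DMSO and 100% = medium plus DMSO without virus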
# [8] = TLR3 IRF3 reporter activation blockers – cell-based, poly I:C stimulus, luciferase, 10K MLSCN set, primary screen (AID 602277;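 active = inhibition of the reporter signal at or above 50%; inactive = inhibition below 50%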); conditions: HEK293-TLR3 RL24 IRF3 luciferase reporter, at 10 µM, stronger effect = higher value
SMILES,cell count [1],inhibition [1],inhibition of aggregation [2],nuclei count [2] [%],inhibition [3],nuclei count [3] [%],fluorescence slope [4],NADPH fluorescence slope [5],slope [6],inhibition [7],inhibition [8]
O=C1CN(C(=O)COC(=O)C23CC4CC(CC(O)(C4)C2)C3)c2ccccc2N1,649,1.4% (inactive),8% (inactive),106,-44.5% (inactive),102,-0.597 (inactive),-3.1e-05 (inactive),0.00543 (inactive),8.83% (inactive),27.8% (inactive)
Cc1cc(NC(c2cccnc2)c2c(C)[nH]c3ccccc23)no1 (stereo unspecified),514,2.5% (inactive),7.6% (inactive),112,-105% (inactive),135,-0.596 (inactive),-4.4e-05 (inactive),0.00254 (inactive),17.8% (inactive),28.6% (inactive)
CCN1C(=O)/C(=C2\C=Cc3ccccc3N2CC)OC1=S,695,-8% (inactive),0.5% (inactive),8.3,16.6% (inactive),107,-0.334 (inactive),-4.6e-05 (inactive),0.00379 (inactive),4% (inactive),-8.93% (inactive)
Cc1cc(C)cc(NC(=O)c2nnn(Cc3cc(C)ccc3C)c2N)c1,598,8.7% (inactive),-15.9% (inactive),90.3,-5.5% (inactive),125,-0.564 (inactive),-3.4e-05 (inactive),0.00689 (inactive),44.9% (inactive),14.5% (inactive)
Cc1ccc(N(C(=O)C2CCC(=O)N2)C2(C(=O)NC3CCCCC3)CCCCC2)cc1 (stereo unspecified),690,11.9% (inactive),22.8% (inactive),85.5,-16.1% (inactive),84.9,-0.558 (inactive),3.4e-05 (inactive),0.00517 (inactive),-4.63% (inactive),5.62% (inactive)
Cc1oc(-c2ccccc2F)nc1CS(=O)(=O)CC(=O)N1CCCCCC1,712,-1.1% (inactive),-22.4% (inactive),116,-40.3% (inactive),117,-0.57 (inactive),-9.9e-06 (inactive),0.00627 (inactive),-6.49% (inactive),1.53% (inactive)
Cn1nnnc1SCC(=O)N1CCN(c2ccccc2)CC1,400,-0.2% (inactive),7% (inactive),97.4,-49.9% (inactive),97.6,-0.362 (inactive),-4.2e-05 (inactive),0.00625 (inactive),11.7% (inactive),27.5% (inactive)
CCOC(=O)c1[nH]c(C)c(C(=O)Nc2ccccc2C)c1C,619,12.1% (inactive),-101% (inactive),7.1,-15.2% (inactive),94.8,-0.603 (inactive),-5.4e-05 (inactive),0.00703 (inactive),27.7% (inactive),11.1% (inactive)
COCCNC(=O)c1ccc(CS(=O)(=O)c2ccc(OC)cc2)o1,636,4.1% (inactive),-4.8% (inactive),96.8,5.3% (inactive),124,-0.583 (inactive),-5.4e-05 (inactive),0.00675 (inactive),9.76% (inactive),25.7% (inactive)
CCCNC(=O)C1CCN(S(=O)(=O)c2ccc3nc4c(c(C(=O)O)c3c2)CCCCC4)CC1,637,1.3% (inactive),-1.8% (inactive),119,-26.6% (inactive),118,-0.531 (inactive),2e-05 (inactive),0.00704 (inactive),8.11% (inactive),12.8% (inactive)
COc1ccc(CCNC(=O)CSc2nnc(CNc3ccc(Cl)cc3)o2)cc1OC,241,-3.2% (inactive),33.1% (active),72.1,10.2% (inactive),63.5,-0.594 (inactive),-1.9e-05 (inactive),0.0062 (inactive),11.9% (inactive),19.4% (inactive)
CCN(CC)C(=O)C1CCC(CNS(=O)(=O)c2cccc3cccnc23)CC1 (stereo unspecified),787,4.4% (inactive),-8.4% (inactive),94.4,-26.3% (inactive),114,-0.497 (inactive),-2.6e-05 (inactive),0.00724 (inactive),11.4% (inactive),16.8% (inactive)
COc1ccc(NC(=O)C2Cc3ccccc3C(=O)O2)cc1 (stereo unspecified),642,0.3% (inactive),15.6% (inactive),105,-19.3% (inactive),120,-0.427 (inactive),-6e-05 (inactive),0.00562 (inactive),-11.7% (inactive),-23.5% (inactive)
C#CCSc1nnc(-c2ccccc2)c(=O)[nH]1,903,-8.2% (inactive),0.6% (inactive),127,-57.3% (inactive),109,-0.505 (inactive),-4.9e-05 (inactive),0.00603 (inactive),-0.0999% (inactive),-4.88% (inactive)
COC(=O)Cn1c2ccccc2c2nc(C)sc21,350,11.4% (inactive),-14.3% (inactive),106,-59.3% (inactive),125,-0.439 (inactive),7e-06 (inactive),0.00472 (inactive),-14.8% (inactive),-8.31% (inactive)
Cc1cc(Cl)ccc1NC(=O)CSc1nnc(Cc2cccs2)n1Cc1ccco1,270,-4.3% (inactive),27.5% (inactive),74.6,-32.8% (inactive),102,-0.494 (inactive),-5e-05 (inactive),0.00645 (inactive),17.4% (inactive),32.2% (inactive)
COc1ccc(CCN2C(=O)CCC2(C)C(=O)NCc2cccnc2)cc1OC (stereo unspecified),436,-6% (inactive),5.2% (inactive),103,-83.9% (inactive),97.9,-0.602 (inactive),2.6e-06 (inactive),0.0059 (inactive),8.53% (inactive),7.83% (inactive)
CN(C)S(=O)(=O)N1CCN(S(=O)(=O)c2ccc(F)cc2)CC1,787,3.6% (inactive),-7% (inactive),103,-118% (inactive),141,-0.436 (inactive),-9.3e-07 (inactive),0.00495 (inactive),-20.1% (inactive),-21% (inactive)
COc1ccc(C)cc1C(=O)CCC(=O)Nc1ccccc1N1CCOCC1,382,8.3% (inactive),3.1% (inactive),103,-18.1% (inactive),113,-0.605 (inactive),-5.1e-05 (inactive),0.00373 (inactive),18.5% (inactive),18.2% (inactive)
C/C(=C\C(=O)c1ccc(F)cc1)Nc1ccc(N2CCOCC2)cc1,412,-7.9% (inactive),20.9% (inactive),86.5,-1.4% (inactive),99.6,-0.532 (inactive),3.5e-06 (inactive),0.00495 (inactive),-13.9% (inactive),-43.6% (inactive)
COc1ccccc1OCC(=O)Nc1ccc(S(=O)(=O)Nc2nc(C)cc(C)n2)cc1,376,0% (inactive),-13.8% (inactive),102,-84% (inactive),121,-0.335 (inactive),-6.1e-05 (inactive),0.00524 (inactive),11.5% (inactive),17.1% (inactive)
O=C(O)c1[nH]c2ccc(Cl)cc2c1CC(=O)N1CCN(C(=O)c2ccco2)CC1,374,-0.5% (inactive),-8.5% (inactive),99.6,-73.3% (inactive),103,-0.401 (inactive),-3.1e-05 (inactive),0.003 (inactive),7.71% (inactive),0.844% (inactive)
Cc1nnc(NC(=O)c2ccccc2F)s1,421,6% (inactive),14.2% (inactive),103,6.9% (inactive),125,-0.614 (inactive),5.1e-06 (inactive),0.00652 (inactive),-6.19% (inactive),-17.6% (inactive)
CC(C)c1ccc(CNc2ccc(N3CCOCC3)cc2)cc1,700,-11.3% (inactive),-26.2% (inactive),117,-54.6% (inactive),119,-0.316 (inactive),-4.8e-05 (inactive),0.00466 (inactive),-21.7% (inactive),-43.5% (inactive)
Cc1ccc(S(=O)(=O)N2CCN(C(=O)CSc3nnnn3C)C2)cc1,348,-14.6% (inactive),1.4% (inactive),92.8,-89.7% (inactive),113,-0.35 (inactive),5.7e-06 (inactive),0.00463 (inactive),6.82% (inactive),20.3% (inactive)
COC(=O)c1nc(N)sc1-c1ccccc1,592,7.2% (inactive),9.3% (inactive),99.9,4.8% (inactive),101,-0.352 (inactive),2.3e-05 (inactive),0.00535 (inactive),11.7% (inactive),37.7% (inactive)
